The structures appear in SMILES notation. The panel holds about 79,000 compounds, 15% with a hit somewhere; the sample as a whole holds those more often. Values without a mark were called inactive. The source made the active and inactive calls. Rule as the data show it: active = growth inhibition above about 70%; inactive = the rest.

Assay [1] can be described thus: NCI Yeast Anticancer Drug Screen. Data for the rad50 strain (AID 155).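 Also: 0% = growth of vehicle-only cultures of the same strain.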 To be noted: S. cerevisiae rad50 strain growth inhibition; at 50.0 µM; stronger effect = higher value. In short, it runs like this:
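Genetically altered yeast (DNA repair pathway); compound treatment; growth inhibition vs vehicle ctrl.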

The nature of assay [2]: NCI Yeast Anticancer Drug Screen. Data for the mec2-1 strain (AID 157). The conditions noted are these: S. cerevisiae mec2-1 strain, at 50.0 µM, stronger effect = higher value. The method in brief:
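Using mec2-1 yeast: add compound, measure growth, express inhibition versus vehicle-treated cultures.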

The nature of assay [3]: NCI Yeast Anticancer Drug Screen. Data for the sgs1 mgt1 strain (AID 161).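 Also: 0% = growth of cultures given vehicle only.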 To be noted: S. cerevisiae sgs1 mgt1 strain, at 50.0 µM, stronger effect = higher value. The method in brief:
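Compounds are added to genetically altered yeast, and growth is compared with cultures given vehicle alone to give percent inhibition.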

Assay [4] can be described thus: NCI Yeast Anticancer Drug Screen. Data for the cln2 rad14 strain (AID 165).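 Also: 0% = growth equal to vehicle treated cultures.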 The conditions noted are these: S. cerevisiae cln2 rad14 strain, at 50.0 µM, stronger effect = higher value. The method in brief:
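Yeast strain cln2 rad14, bearing defects in cell cycle control and DNA repair, serves as the test system; values reflect growth inhibition compared with vehicle.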

A short description of assay [5]: NCI Yeast Anticancer Drug Screen. Data for the bub3 strain (AID 167). The conditions noted are these: S. cerevisiae bub3 mutant strain, at 50.0 µM, stronger effect = higher value. The method in brief: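 Yeast carrying a defined mutation is treated with each compound, and growth is compared with that of vehicle-exposed cells to give inhibition.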
Assay [6] is described as follows: NCI Yeast Anticancer Drug Screen. Data for the mlh1 rad18 strain (AID 175). To be noted: S. cerevisiae mlh1 rad18 strain growth inhibition; at 50.0 µM; stronger effect = higher value. In short, it runs like this: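 Steps: expose repair-defective yeast to compound; measure growth; express inhibition against vehicle-treated controls.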

For the compound `CCC(CC)(CC#N)C1CCCCC1`, the growth inhibition in assay [1] is -0.8%; in assay [2], -0.35%; in assay [3] it was -0.6%; in assay [4], -13.8%; in assay [5] it was -3.15%; in assay [6], -8.2%.

For `O=C(O)c1cc(=O)c2[nH]c3ccccc3c2s1`, the growth inhibition in assay [1] was -5.2%; in assay [2], -17.9%; in assay [3] it was -19.5%; in assay [4], 9.55%; in assay [5] it was -22.6%; in assay [6], 7.95%.

For `CCCCC(CCC)OC(=O)Nc1cccc2ccccc12` (stereo not given), the growth inhibition in assay [1] was 35.1%; in assay [2] it was 0.35%; in assay [3] it was 3.35%; in assay [4], -16.1%; in assay [5] it was -0.15%; in assay [6] it was 40%.

For `COc1cc(C2C3=C(N=C4SC(C(C)=O)=C(C)N42)c2ccccc2CC3)cc(OC)c1OC` (stereo not given), the growth inhibition in assay [1] was -30.4%; in assay [2], -48.6%; in assay [3], -22.2%; in assay [4], 3.2%; in assay [5], -35.7%; in assay [6], -17.8%.

As for `Cc1sc2ccnc(C)c2c1S(=O)(=O)O`, the growth inhibition in assay [1] is 5.3%; in assay [2], 9.95%; in assay [3] it was -9.95%; in assay [4], -3.5%; in assay [5] it was 15.2%; in assay [6], -12.4%.

As to `COc1ccc(NC(=O)Nc2ccc(NC(C)=O)cc2)c(OC)c1`, the growth inhibition in assay [1] was -6%; in assay [2] it was -18.2%; in assay [3] it was 14.5%; in assay [4] it was 7.65%; in assay [5], 17.1%; in assay [6], 10.7%.

With `COc1ccc(-c2cc(=O)c3c(OC)cccc3o2)c(OC)c1OC`, the growth inhibition in assay [1] was -8.9%; in assay [2] it was -12.7%; in assay [3], -3.5%; in assay [4] it was 0.95%; in assay [5], -11.2%; in assay [6], 9.8%.

For the compound `O=C(Nc1ccc(Cl)c(Cl)c1)OC1C=CS(=O)(=O)C1` (stereo not given), the growth inhibition is -7.9% in assay [1]; -5.95% in assay [2]; -12.3% in assay [3]; 7.7% in assay [4]; 3.5% in assay [5]; -0.15% in assay [6].

In the case of `CC(=O)OC1C(=C(Br)Br)C(COC(=O)c2ccccc2)OC1n1cnc2c(NC(=O)c3ccccc3)ncnc21` (stereo not given), the growth inhibition in assay [1] is 8.3%; in assay [2], 8.8%; in assay [3], 10.4%; in assay [4], 0.1%; in assay [5] it was 16.9%; in assay [6] it was 25.9%.

As to `CCN(CC)CCOC(=O)Cc1cccc2c(=O)cc(-c3ccc(OC)cc3)oc12`, the growth inhibition was 50.4% in assay [1]; -9.95% in assay [2]; -12.4% in assay [3]; 8.9% in assay [4]; -10.2% in assay [5]; -45.4% in assay [6].

Turning to `CC1(c2ccc(-c3ccccc3)cc2)NC(=O)NC1=O` (stereo not given), the growth inhibition in assay [1] was 3.55%; in assay [2], 10.3%; in assay [3] it was 14.9%; in assay [4], -22.5%; in assay [5] it was -4.85%; in assay [6], -2.3%.

Consider `O=[N+]([O-])c1cccc(S(=O)(=O)SSS(=O)(=O)c2cccc([N+](=O)[O-])c2)c1`, for which the growth inhibition was 16.6% in assay [1]; 18.1% in assay [2]; 55.9% in assay [3]; 20.8% in assay [4]; 5.75% in assay [5]; 28.2% in assay [6].

In the case of `[N-]=[N+]=C(C(=O)OCC#CCOC(=O)C(=[N+]=[N-])S(=O)(=O)c1ccccc1)S(=O)(=O)c1ccccc1`, the growth inhibition in assay [1] was -8.95%; in assay [2] it was -20.6%; in assay [3], 12.8%; in assay [4] it was -31.6%; in assay [5], -8.95%; in assay [6], -17.1%.

In the case of `C#CCC(O)c1ccc(OC)c(OCc2ccccc2)c1` (stereo not given), the growth inhibition in assay [1] was -6.05%; in assay [2], -17.9%; in assay [3], 18.6%; in assay [4], 4.4%; in assay [5] it was 4.45%; in assay [6] it was -1.4%.

With `Cc1ccc(/C(=C/CN2CC3CCC(CC3)C2)c2ccccc2)cc1`, the growth inhibition in assay [1] is -1.15%; in assay [2], -4.5%; in assay [3], 11.9%; in assay [4], -14.3%; in assay [5], 10.4%; in assay [6] it was -13.8%.

Take `CN(C)C(=O)Sc1nnc(C(C)(C)C)o1`: the growth inhibition in assay [1] is -4.35%; in assay [2], -5.9%; in assay [3], -7.3%; in assay [4], -23.4%; in assay [5] it was 1.7%; in assay [6], 4.2%.

`CCN(CC)C(=S)N=N/C(C)=C1/C=CC=CN1O`: the growth inhibition in assay [1] was 1.4%; in assay [2] it was 0.4%; in assay [3], 14.6%; in assay [4], 13.6%; in assay [5], 16.2%; in assay [6], 74% (active).

On to `COC1OC(CCl)C(Cl)C(Cl)C1O` (stereo not given), for which the growth inhibition in assay [1] was 17.7%; in assay [2] it was -7.85%; in assay [3] it was 4.55%; in assay [4], -44.2%; in assay [5] it was 5.9%; in assay [6] it was 4.8%.

In the case of `CC(=NNC(=S)Nc1ccc(C)cc1)c1cccc(C(C)=NNC(=S)Nc2ccc(C)cc2)n1`, the growth inhibition was 35.5% in assay [1]; 14.1% in assay [2]; 36.8% in assay [3]; 17.4% in assay [4]; 12.4% in assay [5]; 23.8% in assay [6].

Consider `C=C1CC(C2CCC(C)(C)C2)OC1=O` (stereo not given), for which the growth inhibition in assay [1] is 13.7%; in assay [2], 8%; in assay [3], 9.15%; in assay [4] it was 17.3%; in assay [5] it was 2.15%; in assay [6], -0.8%.

The record behind these values is PubChem BioAssay (NCI).
